The source of these data is ChEMBL document CHEMBL3988442, “University of Dundee, Small-Polar-MMV Screening Library” (2021).

Each structure is given as a SMILES string.

The first assay deals with T1, Aspartate--tRNA(Asp/Asn) ligase (Mycobacterium tuberculosis (strain ATCC 25618 / H37Rv)) (UniProt P9WFW3).
T1 sequence (whole entry): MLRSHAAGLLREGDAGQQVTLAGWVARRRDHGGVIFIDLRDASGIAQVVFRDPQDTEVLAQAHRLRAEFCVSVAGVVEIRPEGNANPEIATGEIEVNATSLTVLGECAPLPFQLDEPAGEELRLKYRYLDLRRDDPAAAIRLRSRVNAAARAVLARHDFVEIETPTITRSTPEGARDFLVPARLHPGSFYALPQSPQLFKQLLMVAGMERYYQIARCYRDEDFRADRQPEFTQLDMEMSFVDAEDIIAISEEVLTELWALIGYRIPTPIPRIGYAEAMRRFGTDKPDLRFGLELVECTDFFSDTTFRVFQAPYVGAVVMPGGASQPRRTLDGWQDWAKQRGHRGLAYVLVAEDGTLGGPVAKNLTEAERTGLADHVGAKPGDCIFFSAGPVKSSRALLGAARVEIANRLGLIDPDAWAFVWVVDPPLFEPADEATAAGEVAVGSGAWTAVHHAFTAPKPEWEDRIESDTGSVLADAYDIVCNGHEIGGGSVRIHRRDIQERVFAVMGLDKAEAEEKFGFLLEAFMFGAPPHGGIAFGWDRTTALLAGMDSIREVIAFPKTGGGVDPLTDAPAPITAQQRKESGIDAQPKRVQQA
The experiment in a line: Assay for Asp RNA synthetase-1 from Mycobacterium tuberculosis. It is filed as functional. The note with it: 30 µM. Also noted: scale not given: direction of the effect not stated beside the values.
In the case of `CCc1nc(C2CCCN2C(=O)c2nccnc2N)no1` (stereo not given), the Percent Effect was -4.3%.

On to `NC(=O)C1CCN(C(=O)c2ccn(-c3ccc(F)cc3)n2)C1` (stereo not given), for which the Percent Effect was 9.24%.

For the compound `COCC1CN(Cc2ccc(OC)cc2)Cc2nn(C)cc21` (stereo not given), the Percent Effect was 14.5%.

As for `O=S1(=O)CCN(Cc2cccnc2)[C@H]2CCN(c3ncccn3)CC[C@H]21`, the Percent Effect stood at 1.96%.

Regarding `CS(=O)(=O)CCN1CCC2(CCCN(C3CCOCC3)C2=O)C1` (stereo not given), the Percent Effect is 1.8%.

Turning to `O=C(CCN1CCCC1c1cccs1)N1CCc2sccc2C1` (stereo not given), the Percent Effect was -0.954%.

Take `Cn1cc(CN(Cc2ccccc2)CC(O)c2cccs2)cn1` (stereo not given): the Percent Effect amounted to 0.353%.

With `c1ccc(CCN2CCN(c3ccc4nncn4n3)CC2)nc1`, the Percent Effect came out at 1.58%.

On to `CCn1cnnc1C1CCN(C(=O)COCCc2ccccc2)CC1`, for which the Percent Effect was -3.95%.

Take `COc1ccc(CN2CC[C@@H](O)[C@@H]2Cc2ccccc2)cc1`: the Percent Effect is -0.406%.

Regarding `N#CCSCCCN1CCCN(C(=O)c2ccccc2)CC1`, the Percent Effect was -4.83%.

As to `Cc1nc(CNCC2CCCN2c2cccnn2)no1` (stereo not given), the Percent Effect is -2.08%.

As to `CCOCC1CN(C(=O)C2=CCCC2)Cc2cnn(CC)c21` (stereo not given), the Percent Effect was -0.107%.

`Cc1cccnc1CNCC1(O)CCCN(CC2CCCCC2)C1=O` (stereo not given): the Percent Effect was -2.28%.

On to `CSc1ncccc1C(=O)N1CCC(c2nc3c(C)cccc3[nH]2)CC1`, for which the Percent Effect was determined as 3.63%.

Regarding `Cc1nc(Nc2ncccn2)cc(C2CCCN2CC(C)C)n1` (stereo not given), the Percent Effect is -0.75%.

For the compound `CN(CC(=O)N1CCCC1c1cnn(C)c1)c1ccc(Cl)cn1` (stereo not given), the Percent Effect was -2.16%.

With `Cc1nsc(NC(=O)N2CCN(Cc3ccc(F)cc3)C(=O)C2)n1`, the Percent Effect is 2.26%.

As for `Nc1nccc(N2CCC(Cc3ccccc3Cl)(C(=O)O)CC2)n1`, the Percent Effect was -0.368%.

As for `CNC(=O)c1cccc(C2CNCCN2C)c1` (stereo not given), the Percent Effect is -2.1%.

In the case of `O=C(CCc1ccccc1)N1CCn2cc(CN3CCCC3)nc2C1`, the Percent Effect was 0.131%.

For `O[C@H]1CCN(Cc2ccoc2)[C@H]1Cc1cccnc1`, the Percent Effect came out at 6.58%.

`NC(=O)CN1CCCN(C(=O)c2ccn(-c3ccccc3)n2)CC1`: the Percent Effect was -2.4%.

On to `Cc1cnn(CC2CCCCN2C(=O)c2ccnc(N(C)C)c2)c1` (stereo not given), for which the Percent Effect turned out to be 1.07%.

For `COCC(=O)N1CCC(c2nc3ccc(N4CCCC4)cn3n2)CC1`, the Percent Effect is -0.957%.

Take `OCC1CCCN1c1cc(NCCc2c[nH]c3ccccc23)ncn1` (stereo not given): the Percent Effect was found to be 11.5%.

As for `COc1ccc(CN(C)[C@@H]2CN(C(=O)c3cccs3)C[C@H]2O)cc1`, the Percent Effect was -4.54%.

With `Cc1cnn(CC2CCCN2C(=O)c2cc(C)no2)c1` (stereo not given), the Percent Effect is -4.16%.

Turning to `COCCN1C(=O)CC(N2CCN(c3ccc(OC)cc3)CC2)C1=O` (stereo not given), the Percent Effect is -5.68%.

In the case of `CC(=O)N1N=C(c2ccccc2)OC1C(=O)NCCc1cccc(Cl)c1` (stereo not given), the Percent Effect was -3.19%.

For the compound `CCc1ccc(-n2c(=O)[nH]c3nc(N4CCSCC4)ncc3c2=O)cc1`, the Percent Effect turned out to be 15.3%.

Turning to `Cc1cnn(C2CCCN(C(=O)c3ccn(C)c(=O)c3)C2)c1` (stereo not given), the Percent Effect was -2.74%.

For `Cn1ccnc1CN1CC[C@@H](NS(C)(=O)=O)[C@@H]1Cc1cccnc1`, the Percent Effect is -0.168%.

As to `COc1ccc(CN2C[C@H]3CN(c4ccsc4)C(=O)[C@H]3C2)cc1`, the Percent Effect turned out to be 4.05%.

On to `CC(NC(=O)N(C)Cc1ccsc1)c1ccc2c(c1)OCO2` (stereo not given), for which the Percent Effect stood at 1.79%.

Consider `Cn1ccc(C(=O)NC2CCC23CCN(Cc2cccnc2)CC3)c1` (stereo not given), for which the Percent Effect was 0.843%.

Regarding `Cc1nn(C)c2c(N3CCN(C(=O)c4ccccc4)CC3)ncnc12`, the Percent Effect came out at 0.348%.

On to `CCc1ccc(S(=O)(=O)Nc2c(C)cccc2C(=O)O)s1`, for which the Percent Effect was determined as 0.112%.

Turning to `Cc1nn(C)c2sc(C(=O)N3CCCC(n4ccnc4C)C3)cc12` (stereo not given), the Percent Effect is -1.41%.

`Cc1ccc(N2CCCN(C(=O)C3(C#N)CCCCC3)CC2)nn1`: the Percent Effect was -0.989%.

The next assay addresses Shiga toxin 2 (Escherichia coli O157:H7) (UniProt P09385+P09386). The experiment in a line: E. coli 0.157:H7 Shiga Toxin SOP - stx2 screening assay. The note with it: 30 µM. It is filed as functional. More on the design: scale not given: direction of the effect not stated beside the values.
Take `CCc1nc(C2CCCN2C(=O)c2nccnc2N)no1` (stereo not given): the Percent Effect amounted to 8.58%.

Take `NC(=O)C1CCN(C(=O)c2ccn(-c3ccc(F)cc3)n2)C1` (stereo not given): the Percent Effect amounted to 3.03%.

`COCC1CN(Cc2ccc(OC)cc2)Cc2nn(C)cc21` (stereo not given): the Percent Effect is -22.6%.

`O=S1(=O)CCN(Cc2cccnc2)[C@H]2CCN(c3ncccn3)CC[C@H]21`: the Percent Effect is -36.2%.

On to `CS(=O)(=O)CCN1CCC2(CCCN(C3CCOCC3)C2=O)C1` (stereo not given), for which the Percent Effect is -11.9%.

For `O=C(CCN1CCCC1c1cccs1)N1CCc2sccc2C1` (stereo not given), the Percent Effect worked out at 1.91%.

`Cn1cc(CN(Cc2ccccc2)CC(O)c2cccs2)cn1` (stereo not given): the Percent Effect turned out to be 9.88%.

Regarding `c1ccc(CCN2CCN(c3ccc4nncn4n3)CC2)nc1`, the Percent Effect was -28.9%.

Take `CCn1cnnc1C1CCN(C(=O)COCCc2ccccc2)CC1`: the Percent Effect is -20.2%.

Consider `COc1ccc(CN2CC[C@@H](O)[C@@H]2Cc2ccccc2)cc1`, for which the Percent Effect is -47%.

`N#CCSCCCN1CCCN(C(=O)c2ccccc2)CC1`: the Percent Effect is -31.2%.

Consider `Cc1nc(CNCC2CCCN2c2cccnn2)no1` (stereo not given), for which the Percent Effect was -15.8%.

`CCOCC1CN(C(=O)C2=CCCC2)Cc2cnn(CC)c21` (stereo not given): the Percent Effect came to 3.46%.

For `Cc1cccnc1CNCC1(O)CCCN(CC2CCCCC2)C1=O` (stereo not given), the Percent Effect worked out at 13.1%.

Turning to `CSc1ncccc1C(=O)N1CCC(c2nc3c(C)cccc3[nH]2)CC1`, the Percent Effect is -17.2%.

For `Cc1nc(Nc2ncccn2)cc(C2CCCN2CC(C)C)n1` (stereo not given), the Percent Effect worked out at 13.5%.

As to `CN(CC(=O)N1CCCC1c1cnn(C)c1)c1ccc(Cl)cn1` (stereo not given), the Percent Effect was 29.7%.

Take `Cc1nsc(NC(=O)N2CCN(Cc3ccc(F)cc3)C(=O)C2)n1`: the Percent Effect is -7.74%.

Consider `Nc1nccc(N2CCC(Cc3ccccc3Cl)(C(=O)O)CC2)n1`, for which the Percent Effect was -4.46%.

As for `CNC(=O)c1cccc(C2CNCCN2C)c1` (stereo not given), the Percent Effect is -13.8%.

For `O=C(CCc1ccccc1)N1CCn2cc(CN3CCCC3)nc2C1`, the Percent Effect was -15.9%.

In the case of `O[C@H]1CCN(Cc2ccoc2)[C@H]1Cc1cccnc1`, the Percent Effect was -6%.

On to `NC(=O)CN1CCCN(C(=O)c2ccn(-c3ccccc3)n2)CC1`, for which the Percent Effect was 6%.

For `Cc1cnn(CC2CCCCN2C(=O)c2ccnc(N(C)C)c2)c1` (stereo not given), the Percent Effect came out at 16.2%.

Regarding `COCC(=O)N1CCC(c2nc3ccc(N4CCCC4)cn3n2)CC1`, the Percent Effect was -26.9%.

As to `OCC1CCCN1c1cc(NCCc2c[nH]c3ccccc23)ncn1` (stereo not given), the Percent Effect was -28.9%.

For the compound `COc1ccc(CN(C)[C@@H]2CN(C(=O)c3cccs3)C[C@H]2O)cc1`, the Percent Effect turned out to be 12%.

In the case of `Cc1cnn(CC2CCCN2C(=O)c2cc(C)no2)c1` (stereo not given), the Percent Effect amounted to 16.5%.

Consider `COCCN1C(=O)CC(N2CCN(c3ccc(OC)cc3)CC2)C1=O` (stereo not given), for which the Percent Effect was 3.53%.

For `CC(=O)N1N=C(c2ccccc2)OC1C(=O)NCCc1cccc(Cl)c1` (stereo not given), the Percent Effect stood at 19.6%.

With `CCc1ccc(-n2c(=O)[nH]c3nc(N4CCSCC4)ncc3c2=O)cc1`, the Percent Effect was -13.5%.

For `Cc1cnn(C2CCCN(C(=O)c3ccn(C)c(=O)c3)C2)c1` (stereo not given), the Percent Effect turned out to be 22%.

On to `Cn1ccnc1CN1CC[C@@H](NS(C)(=O)=O)[C@@H]1Cc1cccnc1`, for which the Percent Effect is -4.31%.

Take `COc1ccc(CN2C[C@H]3CN(c4ccsc4)C(=O)[C@H]3C2)cc1`: the Percent Effect is -26.4%.

As to `CC(NC(=O)N(C)Cc1ccsc1)c1ccc2c(c1)OCO2` (stereo not given), the Percent Effect worked out at 28.8%.

For the compound `Cn1ccc(C(=O)NC2CCC23CCN(Cc2cccnc2)CC3)c1` (stereo not given), the Percent Effect was -5.95%.

Consider `Cc1nn(C)c2c(N3CCN(C(=O)c4ccccc4)CC3)ncnc12`, for which the Percent Effect was -28.7%.

On to `CCc1ccc(S(=O)(=O)Nc2c(C)cccc2C(=O)O)s1`, for which the Percent Effect came to 25.9%.

Consider `Cc1nn(C)c2sc(C(=O)N3CCCC(n4ccnc4C)C3)cc12` (stereo not given), for which the Percent Effect is -28.1%.

As for `Cc1ccc(N2CCCN(C(=O)C3(C#N)CCCCC3)CC2)nn1`, the Percent Effect came to 4.54%.
